TEAD-YAP inh – TEAD-YAP interaction inhibition; inhibition, % at 9.12 µM; HEK-TIYL cells, TEAD-Gal4/YAP UAS-luciferase luminescence; 640,000 tested, 1.4% active; in the data active = inhibition above about 32%;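 also: 0% = median of test compound wells and 100% = reference inhibitor wells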
MITF inh – human MITF inhibition, primary screen; O75030; AlphaScreen MITF homodimerization, bead proximity signal; inhibition, % at 2.6 µM; 650,000 tested, 0.91% active; in the data active = inhibition above about 50%;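 also: 0% = vehicle wells with protein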
GPR151 activ – activators of human GPR151; Q8TDV0; PathHunter beta-arrestin GPR151 cells, luminescence; activation, % at 11.2 µM; 650,000 tested, 1% active; AID 1508602; in the data active = activation above about 4.9%;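 also: 0% = median of compound wells and 100% = cells with positive control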
Target sequence (Q8TDV0 whole entry, looked up): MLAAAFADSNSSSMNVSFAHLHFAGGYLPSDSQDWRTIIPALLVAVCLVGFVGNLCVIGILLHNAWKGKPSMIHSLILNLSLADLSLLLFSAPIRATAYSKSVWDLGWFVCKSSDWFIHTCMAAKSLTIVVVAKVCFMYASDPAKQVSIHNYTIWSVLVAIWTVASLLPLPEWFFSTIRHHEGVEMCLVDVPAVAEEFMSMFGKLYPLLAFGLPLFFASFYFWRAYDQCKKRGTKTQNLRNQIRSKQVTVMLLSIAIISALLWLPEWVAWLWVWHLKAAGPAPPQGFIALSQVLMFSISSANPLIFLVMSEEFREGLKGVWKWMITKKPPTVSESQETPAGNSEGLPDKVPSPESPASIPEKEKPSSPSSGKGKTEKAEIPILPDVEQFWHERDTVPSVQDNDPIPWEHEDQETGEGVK
FBW7 act – activators of human E3 ligase FBW7; AID 1259310; Q969H0; 650,000 tested, 0.13% active; AlphaScreen FBW7–phospho-cyclin E peptide binding, activator screen; normalized activity (activation), % at 26.1 µM; in the data active = normalized activity above about 1.9%;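 also: purified mutant Fbw7 with reduced substrate affinity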
* hit, by the source's call; . = not tested or not shown. Shown are actives, neighbours in structure and some others; about 3.4% of the full set was active somewhere.

SMILES	TEAD-YAP inh	MITF inh	GPR151 activ	FBW7 act
O=C(Nc1ccc(S(=O)(=O)NCc2cccnc2)cc1)c1ccco1	14	6	0	2.1*
Cc1[nH]c2ccccc2c(=O)c1C(=O)/C=C/c1ccccc1	93*	-2	0	0
CC(=O)Nc1ccc(C(=O)N2CCOCC2)cc1	7	13	-1	1
COc1ccccc1N(C=O)/C=C1\Sc2ccccc2C1=O	55*	0	-2	0
NC(=O)c1c(Cl)nsc1S(=O)(=O)Cc1ccccc1	46*	-1	-2	0
Cc1ccc(-c2cnn3c(N4CCCCC4CCO)ccnc23)cc1C (configuration not stated)	7	3	0	0
CCN(CCN(C)C)Cc1ccc(NC(C)=O)cc1	9	46	-1	0
Cc1ccccc1NC(=O)CSC1=C(C#N)C(c2ccco2)C2=C(CCCC2=O)N1 (configuration not stated)	45*	13	0	0
O=C(COc1ccccc1[N+](=O)[O-])Nc1ccccn1	36*	3	-9	0
CCCOCc1cc(CN2CCCCC2)c(O)c2ncccc12	71*	106*	4	-1
COc1cc(CN2CCN(Cc3cn(C)nc3C)CC2CCO)cc(OC)c1 (configuration not stated)	-3	1	-1	0
COC(=O)c1ccc2c(=O)n(CC3CCCO3)c(SCC(=O)Nc3ccc(C)c(Cl)c3)nc2c1 (configuration not stated)	-7	-4	0	3.5*
CCN1CCN(CCCOc2ccc(OC)cc2)CC1	-3	29	1	0
COC(=O)c1c(N)sc(C(=O)Nc2ccccc2OC)c1C	-36	10	-1	1
O=C(CCl)N(C1CC1)C1CCS(=O)(=O)C1 (configuration not stated)	54*	-10	1	0
CCn1c(COc2cccc3cccnc23)nnc1SCCc1ccccc1	-2	0	2	0
CC(=O)Nc1ncc2c(n1)CC(C)(C)CC2=O	-1	9	1	0
Nc1ccc2oc(-c3ccccc3)nc2c1	-35	1	-4	0
Cn1ccc(C(=O)Nc2nc3c(s2)CCCC3)n1	46*	26	-10	1
CCOC(=O)c1ccccc1NC(=O)c1sc(N)c(C(=O)OCC)c1C	54*	22	1	0
CN(C)c1ccc(/C=C(\C#N)c2ccccn2)cc1	91*	13	-10	0
COCCn1c(C)cc(C(=O)COC(=O)c2cccnc2SC)c1C	10	7	-6	0
FC(F)(F)c1cccc(CNc2ccnc(Nc3ccc(-n4ccnc4)cc3)n2)c1	36*	7	3	0
Cc1cccc(-n2ncc3c(Nc4c(C)cc(C)cc4C)ncnc32)c1	57*	7	1	0
Cc1cc(N2CCOCC2)nc2ccc(NC(=O)COc3ccc(Cl)cc3)cc12	-9	18	0	0
SMILES	TEAD-YAP inh	MITF inh	GPR151 activ	FBW7 act
COc1ccc(C2CC(C(F)(F)F)n3ncc(C(=O)Nc4ccc(C(C)O)cc4)c3N2)cc1OC (configuration not stated)	-13	21	-1	0
O=C(Nc1cccc(Cl)c1)c1cc(-c2cccs2)on1	-17	15	0	0
O=C(Cn1cc([N+](=O)[O-])ccc1=O)N1CCOCC1	0	3	0	0
CCc1ccc(N2C(=O)NC(=O)/C(=C\c3ccc(I)o3)C2=O)cc1	-1	14	1	1
Cc1ccc(CNc2nc3ccccc3n2C)cc1	75*	19	-8	1
O=C(NCCOc1ccccc1)c1cnc(Nc2ccccc2)s1	-18	10	0	0
O=C1CCC([N+](=O)[O-])C(c2ccc(Cl)c(Cl)c2)N1 (configuration not stated)	-6	-7	-1	0
O=CC12c3ccccc3C(c3ccccc31)C1C(=O)N(c3ccc(Cl)cc3)C(=O)C12 (configuration not stated)	44*	0	0	0
Cc1nc2sccn2c(=O)c1C(=O)Nc1ccccc1Cl	-11	8	-1	0
Cc1ccccc1-n1c(SCc2cccnc2)nc2c(sc(=S)n2-c2ccccc2C)c1=O	-5	-6	0	0
COC(=O)CN1C(=S)N(C)C(=O)/C1=C/c1ccc(OC)cc1	0	8	2	0
O=C(CCc1ccccc1)Nc1cc(Cl)ccc1Cl	-8	6	-1	0
CC(=N)CC(=O)c1ccc([N+](=O)[O-])cc1	13	-5	0	0
O=C(COc1ccc(Br)cc1Cl)NC(=S)Nc1ccccn1	46*	-4	-1	0
O=C(N/N=C/c1cc([N+](=O)[O-])ccc1O)c1ccccc1O	7	87*	0	0
O=C1OC2(CCCCC2)OC(=O)C1=Cc1ccc([N+](=O)[O-])o1	6	66*	-1	-1
N#Cc1ccc(NC(=O)c2nn3c(C(F)(F)F)cc(-c4ccccc4)nc3c2Br)cc1	3	10	0	0
O=C(CCC1(Cc2ccc3c(c2)OCO3)CCC(=O)N1)NCc1nc2c(s1)CCCC2 (configuration not stated)	10	-3	0	0
O=C(Nc1ccc(-c2nc3ccccc3o2)cc1)C1CCN(Cc2ccccn2)CC1	-5	-2	0	0
Cc1cccc(C2CC(=O)Nc3cc4c(cc32)OCCO4)c1 (configuration not stated)	40*	19	0	1
CC(=O)Oc1cc(C(=O)Nc2ccc(F)cc2)cc(C(=O)Nc2ccc(F)cc2)c1	18	15	0	0
C[C@@H]1O[C@@H](OC[C@H]2O[C@@H](Oc3c(-c4ccc(O)c(O)c4)oc4cc(O)cc(O)c4c3=O)[C@H](O)[C@@H](O)[C@@H]2O)[C@H](O)[C@H](O)[C@H]1O	3	83*	-1	0
COCc1cc(CN2CCOCC2)c(O)c2ncccc12	2	90*	1	-2
CN(C)c1ncc(CN2CCC(CO)(Cc3cccc(C(F)(F)F)c3)CC2)s1	7	9	1	0
Cc1ccc2nsnc2c1S(=O)(=O)Nc1ccc(I)cc1	55*	7	-1	0
CC1(C(=O)O)NCCc2cc(O)c(O)cc21 (configuration not stated)	.	66*	0	0
COc1ccc(-c2nc(NCCc3ccc(O)cc3)c3ncn(-c4ccccc4)c3n2)cn1	47*	-4	4	0
O=C(Nc1nccs1)c1ccc(OCc2ccc3ccccc3n2)cc1	-21	-4	0	5.6*
Cc1ncn(-c2ccc(Nc3cc(-c4cnn(CCc5ccccc5)c4-c4ccc(F)cc4)ccn3)cc2)n1	34*	24	0	0
CCOCc1cc(CN2CCN(c3ccccc3OC)CC2)c(O)c2ncccc12	10	91*	0	-1
